# Reference: PubChem BioAssay (Tox21)
# Inconclusive results are not listed. Unmarked numbers belong to inactive results. The source made the active and inactive calls. Calls follow the shape of the dose curve; as a rule, active = well fitted activation curve with a large enough effect in the repeat runs; inconclusive = weak or mixed curves; inactive = no such curve, though single readings can be large or run the other way.
# Target: Nuclear receptor subfamily 1 group I member 2 (Homo sapiens) (UniProt O75469)
# Assay: CYP3A4 induction through human pregnane X receptor (PXR) by small molecules, qHTS assay (AID 1346984); also: nearly all actives have a fitted effect of over 40% in size
# Conditions: DPX-2 HepG2 PXR, CYP3A4-luciferin luminescence, 24 h; series mostly up to 46.1 µM; activation: at the top concentration
# Text: National Center for Advancing Translational Sciences [NCATS]
# NIH Chemical Genomics Center [NCGC]
# U.S. Environmental Protection Agency [EPA]
# National Institutes of Environmental Health Sciences [NIEHS]
# National Toxicology Program [NTP]
# The Pregnane X receptor (PXR), a ligand activated nuclear receptor plays a critical role in the regulation of genes involved in drug metabolism and transporters. Activation of PXR is responsible for unwanted adverse drug reactions. PXR binds xenobiotics and when compounds interact with PXR enhances the expression of CYP3A genes. Identifying the compounds with the potential for PXR activation and CYP3A4 induction can be of importance in improving the efficacy of drugs with less toxicity and avoiding drug-drug interactions.
# DPX-2 (Puracyp, Inc.) cell lines, used for screening against human PXR activation has HepG2 cells co-transfected with a PXR response element and a luciferase construct containing CYP3A4 promoter. Increase in luciferase activity can be used to identify the compounds that cause the induction of CYP3A4.
# DPX-2 cells were dispensed at 2,000 cells per well in 5uL of assay medium into white, solid-bottom 1536-well plates using a Multidrop Combi dispenser (Thermo Scientific). The assay plates were incubated at 37C for 5hr before transferring 23nL of test compounds dissolved in DMSO and positive control via Pintool station (Wako). The assay plates were incubated at 37C for 24hr. After 24hr compound treatment, 1uL of 3uM (final concentration) P450 substrate (P450-Glo CYP3A4 screening system with Luciferin-IPA, Promega) was added by a Flying Reagent Dispenser (FRD, Aurora Discovery). The assay plates were incubated for 3hr at 37C. Then 5ul One-Glo assay reagent (Promega) was added to each plate by an FRD and following 30 min incubation at room temperature, luciferase activity was quantified on a ViewLux plate reader (Perkin Elmer).
# % is scaled to controls: 0 for no effect and ±100 for the full control effect; potency is read from the fitted curve at half-maximal effect.
SMILES,activation,Potency
CC[N+](CC)(CC)CCOc1ccc(/C=C/c2ccccc2)cc1,-5.12%,–
CC(CCc1ccccc1)NCC(O)c1ccc(O)c(C(N)=O)c1 (stereo not given),-18.9%,–
CN(C)c1ccc(C(=C2C=CC(=[N+](C)C)C=C2)c2ccc(N(C)C)cc2)cc1,-34.2%,–
CCCCC(CC)CN1CN(CC(CC)CCCC)CC(C)(N)C1 (stereo not given),-7.81% [at 20.6 µM],–
CCCCCCCC/C=C\CCCCCCCCN,-8.06%,–
C#C[C@]1(OC(C)=O)CC[C@H]2[C@@H]3CCC4=C/C(=N/O)CC[C@@H]4[C@H]3CC[C@@]21CC,-17.7%,–
Nc1ccc(C(=O)O)c(O)c1,-5.03%,–
C#C[C@]1(O)CC[C@H]2[C@@H]3[C@H](C)CC4=C(CCC(=O)C4)[C@H]3CC[C@@]21C,-7.37%,–
O=C(O)c1cc(-c2ccc(F)cc2F)ccc1O,5.35% [at 20.6 µM],–
CC(C(=O)O)c1ccc2c(c1)[nH]c1ccc(Cl)cc12 (stereo not given),-9.73%,–
C[C@@H](O)[C@H](N)C(=O)O,10.5%,–
COc1ccc2cc1Oc1ccc(cc1)C[C@H]1c3c(cc4c(c3Oc3cc5c(cc3OC)CCN(C)[C@@H]5C2)OCO4)CCN1C,–,10 µM (active)
COC(=O)C1=C(C)NC(C)=C(C(=O)OCCN2CCN(C(c3ccccc3)c3ccccc3)CC2)C1c1cccc([N+](=O)[O-])c1 (stereo not given),-26.3%,–
CN1CCCCC1CCN1c2ccccc2Sc2ccc(S(C)=O)cc21 (stereo not given),-10.3%,–
CCCCCCCCCCCCCCCC[N+](C)(C)CC,-12.5%,–
O[C@@H]([C@H](O)[C@H](O)CBr)[C@H](O)CBr,-6.79%,–
CCCCCCCCCCCCCC[N+](C)(C)Cc1ccccc1,-1.32%,–
Cc1cc(C(C#N)c2ccc(Cl)cc2)c(Cl)cc1NC(=O)c1cc(I)cc(I)c1O (stereo not given),3.22%,–
CCCCCCCCCCCCCC[N+](C)(C)C,-7.24%,–
CCCCCCCCCCCCOCCOCCOCCOCCOCCOCCOCCOCCOCCO,-19%,–

SMILES,activation,Potency
CCc1oc2ccccc2c1C(=O)c1cc(I)c(O)c(I)c1,–,25.1 µM (active)
CN(C)C(=O)COC(=O)Cc1ccc(OC(=O)c2ccc(N=C(N)N)cc2)cc1,-2.35%,–
COc1c(C)c2c(c(O)c1C/C=C(\C)CCC(=O)OCCN1CCOCC1)C(=O)OC2,22.2%,–
O=c1[nH]c(=O)n([C@H]2C[C@H](O)[C@@H](CO)O2)cc1F,-0.239%,–
Cc1cccc(C(=O)O)c1O,-2.46%,–
O=C(O)c1cc(=O)c2ccccc2o1,3.7%,–
CCCCCCCCCCC[C@@H](C[C@@H]1OC(=O)[C@H]1CCCCCC)OC(=O)[C@H](CC(C)C)NC=O,-9.24%,–
COC1=C(OC)C(=O)C(CCCCCCCCCCO)=C(C)C1=O,37.8%,–
Nc1nc(N)nc(-c2cc(Cl)ccc2Cl)n1,-5.77%,–
Cc1c(F)c(N2CCNC(C)C2)cc2c1c(=O)c(C(=O)O)cn2C1CC1 (stereo not given),-0.0569%,–
Cc1cc(-n2nc3ccc(Cl)cc3n2)c(O)c(C(C)(C)C)c1,-4.96%,–
Cc1cc(C(C)(C)C)cc(C)c1CC1=NCCN1,26.1% [at 20.6 µM],–
CC(C)Cn1cnc2c(N)nc3ccccc3c21,2.01%,–
Cc1ccc(C(C)C)cc2c(C)ccc1-2,26.1%,–
Cc1c(C)c2c(c(C)c1OC(=O)c1cccnc1)CC[C@@](C)(CCC[C@H](C)CCC[C@H](C)CCCC(C)C)O2,21.9%,–
C#C[C@]1(OC(C)=O)CC[C@H]2[C@@H]3CCC4=C[C@@H](OC(C)=O)CC[C@@H]4[C@H]3CC[C@@]21C,-15.8%,–
Cc1nc(-c2ccc(Cl)cc2)oc1COC(C)(C)C(=O)O,-1.51%,–
CCCCC/C=C\C/C=C\CCCCCCCC(=O)O,-4.08%,–
Nc1nc2c(ncn2COCCO)c(=O)[nH]1,-2.27% [at 20.6 µM],–
CCc1cccc(CC)c1NC(=O)CN(CC(=O)O)CC(=O)O,-0.696% [at 20.6 µM],–
